Data from PubChem BioAssay (EPA / NIEHS).
Calls of active or inactive are those of the source. The calls were made as follows: active = hit-call score of the fitted dose curve at least 0.9, where 1 is the maximum; inactive = score below 0.9.

How the values were obtained:
[1] = APR_HepG2_CellCycleArrest_24hr: Apredica 24-hour HepG2 Assay for Cell Cycle Arrest (AID 2282905); details: imaging, actives raise or lower the signal;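 also: cell cycle arrest scored as ratio of 2N to 4N nuclear DNA content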
How it was run: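 HepG2 cells were exposed to compounds at 0.39–200 uM (ten concentrations, duplicate) in 0.5% v/v DMSO for 24 hr. After formaldehyde fixation and Triton permeabilization, Hoechst 33342-stained nuclei were imaged at 20x; DNA content was quantified, with bidirectional fitting against DMSO.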

[2] = APR_HepG2_NuclearSize_24hr: Apredica 24-hour HepG2 Assay for Nuclear Size (AID 2282907); details: high-content imaging, actives raise or lower the signal
How it was run: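 HepG2 human liver cells were exposed for 24 hr to compounds at 0.39–200 uM (ten concentrations, duplicate) in 0.5% v/v DMSO. They were then formaldehyde-fixed, Triton-permeabilized and Hoechst 33342-stained, and nuclear diameter was imaged at 20x. Bidirectional fits were made against DMSO.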

[3] = APR_HepG2_CellLoss_24hr: Apredica 24-hour HepG2 Assay for Cell Loss (AID 2282908); details: high-content imaging;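 as to AC50: fit in both directions so a hit may be cell loss or gain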
How it was run: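 Compounds were tested at 0.39–200 uM in duplicate with 0.5% v/v DMSO final. Cells were then fixed in 3.7% formaldehyde, Hoechst 33342 nuclei were imaged at 20x by HCS, and cell number was fitted bidirectionally against DMSO.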

[4] = APR_HepG2_MicrotubuleCSK_24hr: Apredica 24-hour HepG2 Assay for Microtubule CSK Stabilty (AID 2282909); details: HepG2 microtubule cytoskeleton imaging, actives raise or lower the signal
How it was run: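 HepG2 cells exposed 24 h to compounds at 0.39–200 uM (duplicate, 0.5% v/v DMSO final), then fixed, permeabilized and immunostained for alpha-tubulin with Hoechst 33342. Cytoskeleton imaged at 20x; bidirectional fit versus DMSO baseline.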

[5] = APR_HepG2_MitoticArrest_24hr: Apredica 24-hour HepG2 Assay for Mitotic Arrest (AID 2282910); details: high-content imaging, actives raise or lower the signal
How it was run: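 Compounds are dosed onto HepG2 cells across ten concentrations up to 200 uM for 24 hr. Cells are then fixed in 3.7% formaldehyde, permeabilised, and labelled for phospho-histone H3 and nuclei; images are scored by cell cycle analysis and fitted bidirectionally relative to DMSO.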

[6] = APR_HepG2_MitoMembPot_24hr: Apredica 24-hour HepG2 Assay for Mitochondrial Membrane Potential (AID 2282911); details: imaging, actives raise or lower the signal
How it was run: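 HepG2 human liver cells were exposed 24 hr to compounds at 0.39–200 uM (final DMSO 0.5% v/v) in duplicate. MitoTracker Red CMXRos (250 nM, 30 min) was loaded before formaldehyde fixation; fluorescence was imaged by ArrayScan HCS and fitted bidirectionally versus DMSO.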

[7] = APR_HepG2_MitoMass_24hr: Apredica 24-hour HepG2 Assay for Mitochondrial Mass (AID 2282912); details: high-content imaging, actives raise or lower the signal
How it was run: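 Human HepG2 liver cells were exposed for 24 hr to compounds at 0.39–200 uM (duplicates, 0.5% v/v DMSO final). They were stained live with 250 nM MitoTracker Red CMXRos for 30 min, fixed in 3.7% formaldehyde, and imaged by HCS fluorescence; signals were fitted bidirectionally against DMSO.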

[8] = APR_HepG2_p53Act_24hr: Apredica 24-hour HepG2 Assay for p53 Activation (AID 2282913); details: high-content imaging, actives raise or lower the signal;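 also: p53 protein immunofluorescence averaged per cell in HepG2 with Hoechst nuclei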
How it was run: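 HepG2 cells exposed 24 hr to compounds at 0.39–200 uM (10 concentrations, duplicate), final DMSO 0.5% v/v. After formaldehyde fixation and Triton permeabilization, p53 was immunolabeled (sheep anti-p53, Cy5 secondary) with Hoechst 33342 nuclear counterstain, then imaged by high-content fluorescence microscopy.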

[9] = APR_HepG2_CellCycleArrest_72hr: Apredica 72-hour HepG2 Assay for Cell Cycle Arrest (AID 2282914); details: high-content imaging, actives raise or lower the signal
How it was run: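 HepG2 cells were exposed to compounds at 0.39–200 uM (0.5% v/v DMSO final, duplicates) for 72 hr, fixed in 3.7% formaldehyde, permeabilized and stained with Hoechst 33342. Nuclear DNA content was quantified by high-content imaging; gain or loss of signal was fitted bidirectionally against DMSO.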

[10] = APR_HepG2_CellLoss_72hr: Apredica 72-hour HepG2 Assay for Cell Loss (AID 2282915); details: high-content imaging
How it was run: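 Cell number comes from Hoechst 33342-labelled nuclei, imaged at 20x after 3.7% formaldehyde fixation. Dosing was 0.39–200 uM, ten concentrations in duplicate, 0.5% DMSO final, for 72 h. Bidirectional fit relative to DMSO baseline.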

Measured: AC50

CC(=O)S[C@H](C(=O)N[C@H]1Cc2ccccc2[C@H]2CCC[C@@H](C(=O)O)N2C1=O)C(C)C
inactive: all assays above

COC(=O)[C@H]1[C@H]2C[C@@H]3c4[nH]c5cc(OC)ccc5c4CCN3C[C@H]2C[C@@H](OC(=O)c2cc(OC)c(OC)c(OC)c2)[C@@H]1OC
inactive: [2] | [9]
active: [1] 79 µM | [3] 37.6 µM | [4] 44.3 µM | [5] 31.1 µM | [6] 90.2 µM | [7] 41.2 µM | [8] 40.3 µM | [10] 19.5 µM

C/C=C/C=C/C(=O)O
active: [9] 71.5 µM | [10] 83.7 µM
not listed: [8]
inactive: all other assays above

OCC(CO)n1cnc(-c2ccc(F)cc2)c1-c1ccnc(Oc2ccccc2)n1
inactive: all assays above

NC(=Nc1ccccc1)Nc1ccccc1
active: [1] 8.86 µM | [5] 21.7 µM | [10] 18.1 µM
inactive: all other assays above

Cc1ccc(C(C)(C)C)c(O)c1
active: [2] 112 µM | [3] 108 µM | [4] 113 µM | [5] 106 µM | [6] 122 µM | [7] 107 µM | [8] 110 µM | [9] 110 µM | [10] 145 µM
inactive: [1]

CN(C)C(=O)NC1(c2ccccc2)CCN(CCC[C@]2(c3ccc(Cl)c(Cl)c3)CCCN(C(=O)c3ccccc3)C2)CC1
active: [1] 24.7 µM | [3] 24.9 µM | [4] 8.32 µM | [5] 16.3 µM | [7] 15.4 µM | [8] 14.8 µM | [10] 16 µM
inactive: [2] | [6] | [9]

CS(=O)(=O)c1ccc([C@@H](C[C@H]2CCC(=O)C2)C(=O)Nc2cnccn2)cc1Cl
inactive: all assays above

CC1=C(C)S(=O)(=O)CCS1(=O)=O
active: [9] 42.8 µM | [10] 37.4 µM
inactive: all other assays above

NC1CCCCC1
not listed: [8]
inactive: all other assays above

CC(COCC(C)OC(=O)c1ccccc1)OC(=O)c1ccccc1 (stereo unspecified)
not listed: [8]
inactive: all other assays above

O=C(Oc1ccccc1)c1cccc(C(=O)Oc2ccccc2)c1
active: [10] 113 µM
not listed: [8]
inactive: all other assays above

CC(C)COC(=O)CCCCC(=O)OCC(C)C
not listed: [8]
inactive: all other assays above

O=C(O)CN(CC(=O)O)CC(=O)O
not listed: [1]
inactive: all other assays above

CCCCCCCC(=O)OC
not listed: [1]
inactive: all other assays above

CCN(CC)CCOc1ccc(C(=C(Cl)c2ccccc2)c2ccccc2)cc1
active: [2] 15.7 µM | [3] 48 µM | [4] 81.2 µM | [5] 10.8 µM | [6] 0.0258 µM | [7] 155 µM | [9] 26.5 µM | [10] 13.7 µM
inactive: [1]

CO[C@@H]1COCC[C@@H]1N[C@@H]1CC[C@@](C(=O)N2CCc3ncc(C(F)(F)F)cc3C2)(C(C)C)C1
not listed: [1]
inactive: all other assays above

CCCCCCC(C=O)=Cc1ccccc1
active: [7] 53.5 µM | [9] 57 µM | [10] 50.2 µM
not listed: [8]
inactive: all other assays above

Nc1nc(Cl)nc2c1ncn2[C@H]1C[C@H](O)[C@@H](CO)O1
active: [2] 0.0451 µM | [3] 0.0403 µM | [7] 0.243 µM | [8] 0.208 µM | [9] 0.0388 µM | [10] 0.162 µM
inactive: [4] | [5] | [6]

Oc1ccc(O)cc1
active: [7] 51.4 µM | [8] 19 µM | [9] 100 µM | [10] 71.7 µM
not listed: [1]
inactive: all other assays above

C=CCc1ccc(OC)c(OC)c1
not listed: [1]
inactive: all other assays above

O=C1NC(=O)C(c2ccccc2)(c2ccccc2)N1
not listed: [8]
inactive: all other assays above
